Source: the supplement of paper PMC4466140

How the values were obtained:
Assay in all cases: SPOT peptide array binding signal intensity (averaged, normalized) (arbitrary units (background-subtracted, floor 0; scale differs between SH3 domains)); higher = stronger binding of the SH3 domain to the peptide
AgAbp1 = target: AgAbp1
Description: (§1)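 GST-tagged SH3 domains from S. cerevisiae (Sc), A. gossypii (Ag), C. albicans (Ca) and S. pombe (Sp) were incubated at 10 ug/ml overnight at 4 C on cellulose SPOT membranes carrying 292 synthetic 15-mer peptides mined from the S. cerevisiae proteome (cysteines replaced by serines). Binding was detected with anti-GST antibody, HRP secondary and chemiluminescence, quantified with Genespotter, and reported as normalized spot intensities averaged over biological replicates.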

AgBbc1 = target: AgBbc1
Description: as §1

AgBem1-D1 = target: AgBem1-D1
Description: as §1

AgBzz1-D1 = target: AgBzz1-D1
Description: as §1

AgBzz1-D2 = target: AgBzz1-D2
Description: as §1

AgCyk3 = target: AgCyk3
Description: as §1

AgFus1 = target: AgFus1
Description: as §1

AgHof1 = target: AgHof1
Description: as §1

AgHse1 = target: AgHse1
Description: as §1

AgLsb1 = target: AgLsb1
Description: as §1

AgLsb4 = target: AgLsb4
Description: as §1

AgMyo5 = target: AgMyo5
Description: as §1

AgNbp2 = target: AgNbp2
Description: as §1

AgRvs167 = target: AgRvs167
Description: as §1

AgSho1 = target: AgSho1
Description: as §1

AgSla1-D1-D2 = target: AgSla1-D1-D2
Description: as §1

AgSla1-D3 = target: AgSla1-D3
Description: as §1

CaAbp1-D1 = target: CaAbp1-D1
Description: as §1

CaAbp1-D2 = target: CaAbp1-D2
Description: as §1

CaBbc1 = target: CaBbc1
Description: as §1

CaBem1-D1 = target: CaBem1-D1
Description: as §1

CaBzz1-D1 = target: CaBzz1-D1
Description: as §1

CaBzz1-D2 = target: CaBzz1-D2
Description: as §1

CaCyk3 = target: CaCyk3
Description: as §1

CaFus1 = target: CaFus1
Description: as §1

CaHof1 = target: CaHof1
Description: as §1

CaHse1 = target: CaHse1
Description: as §1

CaLsb1 = target: CaLsb1
Description: as §1

CaLsb4 = target: CaLsb4
Description: as §1

CaMyo5 = target: CaMyo5
Description: as §1

CaNbp2 = target: CaNbp2
Description: as §1

CaRvs167 = target: CaRvs167
Description: as §1

CaRvs167-3 = target: CaRvs167-3
Description: as §1

CaSho1 = target: CaSho1
Description: as §1

CaSla1-D1-D2 = target: CaSla1-D1-D2
Description: as §1

CaSla1-D3 = target: CaSla1-D3
Description: as §1

ScAbp1 = target: ScAbp1
Description: as §1

ScBbc1 = target: ScBbc1
Description: as §1

ScBem1-D1 = target: ScBem1-D1
Description: as §1

ScBzz1-D1 = target: ScBzz1-D1
Description: as §1

ScBzz1-D2 = target: ScBzz1-D2
Description: as §1

ScCyk3 = target: ScCyk3
Description: as §1

ScFus1 = target: ScFus1
Description: as §1

ScHof1 = target: ScHof1
Description: as §1

ScHse1 = target: ScHse1
Description: as §1

ScLsb1 = target: ScLsb1
Description: as §1

ScLsb2 = target: ScLsb2
Description: as §1

ScLsb3 = target: ScLsb3
Description: as §1

ScLsb4 = target: ScLsb4
Description: as §1

ScMyo3 = target: ScMyo3
Description: as §1

ScMyo5 = target: ScMyo5
Description: as §1

ScNbp2 = target: ScNbp2
Description: as §1

ScPex13 = target: ScPex13
Description: as §1

ScRvs167 = target: ScRvs167
Description: as §1

ScSho1 = target: ScSho1
Description: as §1

ScSla1-D1-D2 = target: ScSla1-D1-D2
Description: as §1

ScSla1-D3 = target: ScSla1-D3
Description: as §1

SpAbp1-D1 = target: SpAbp1-D1
Description: as §1

SpBbc1 = target: SpBbc1
Description: as §1

SpBzz1-D1 = target: SpBzz1-D1
Description: as §1

SpBzz1-D2 = target: SpBzz1-D2
Description: as §1

SpCyk3 = target: SpCyk3
Description: as §1

SpHof1 = target: SpHof1
Description: as §1

SpHof1-2 = target: SpHof1-2
Description: as §1

SpHof1-3 = target: SpHof1-3
Description: as §1

SpHse1 = target: SpHse1
Description: as §1

SpLsb1 = target: SpLsb1
Description: as §1

SpLsb4 = target: SpLsb4
Description: as §1

SpMyo1 = target: SpMyo1
Description: as §1

SpNbp2 = target: SpNbp2
Description: as §1

SpPex13 = target: SpPex13
Description: as §1

SpRvs167 = target: SpRvs167
Description: as §1

SpSla1-D1-D2 = target: SpSla1-D1-D2
Description: as §1

SpSla1-D3 = target: SpSla1-D3
Description: as §1

B1: unnamed (peptide)
chain: RPPRPPPKPLHLRTE
SPOT peptide array binding signal intensity (AgAbp1): 1720 | SPOT peptide array binding signal intensity (AgBbc1): 559 | SPOT peptide array binding signal intensity (AgBem1-D1): 113 | SPOT peptide array binding signal intensity (AgBzz1-D1): 270 | SPOT peptide array binding signal intensity (AgBzz1-D2): 69 | SPOT peptide array binding signal intensity (AgCyk3): ≤ 0 | SPOT peptide array binding signal intensity (AgFus1): 5.5 | SPOT peptide array binding signal intensity (AgHof1): 50 | SPOT peptide array binding signal intensity (AgHse1): 178 | SPOT peptide array binding signal intensity (AgLsb1): 27 | SPOT peptide array binding signal intensity (AgLsb4): 52 | SPOT peptide array binding signal intensity (AgMyo5): 8.25 | SPOT peptide array binding signal intensity (AgNbp2): 1310 | SPOT peptide array binding signal intensity (AgRvs167): 12.3 | SPOT peptide array binding signal intensity (AgSho1): 836 | SPOT peptide array binding signal intensity (AgSla1-D1-D2): 28 | SPOT peptide array binding signal intensity (AgSla1-D3): 14 | SPOT peptide array binding signal intensity (CaAbp1-D1): 913 | SPOT peptide array binding signal intensity (CaAbp1-D2): 4480 | SPOT peptide array binding signal intensity (CaBbc1): 626 | SPOT peptide array binding signal intensity (CaBem1-D1): 314 | SPOT peptide array binding signal intensity (CaBzz1-D1): 1940 | SPOT peptide array binding signal intensity (CaBzz1-D2): 405 | SPOT peptide array binding signal intensity (CaCyk3): 29 | SPOT peptide array binding signal intensity (CaFus1): 61.5 | SPOT peptide array binding signal intensity (CaHof1): 1 | SPOT peptide array binding signal intensity (CaHse1): 1310 | SPOT peptide array binding signal intensity (CaLsb1): 0.5 | SPOT peptide array binding signal intensity (CaLsb4): 1080 | SPOT peptide array binding signal intensity (CaMyo5): 2 | SPOT peptide array binding signal intensity (CaNbp2): 567 | SPOT peptide array binding signal intensity (CaRvs167): 67 | SPOT peptide array binding signal intensity (CaRvs167-3): 4.75 | SPOT peptide array binding signal intensity (CaSho1): 148 | SPOT peptide array binding signal intensity (CaSla1-D1-D2): 1990 | SPOT peptide array binding signal intensity (CaSla1-D3): 97.5 | SPOT peptide array binding signal intensity (ScAbp1): 3670 | SPOT peptide array binding signal intensity (ScBbc1): 57.5 | SPOT peptide array binding signal intensity (ScBem1-D1): 4 | SPOT peptide array binding signal intensity (ScBzz1-D1): 49 | SPOT peptide array binding signal intensity (ScBzz1-D2): 26 | SPOT peptide array binding signal intensity (ScCyk3): 1 | SPOT peptide array binding signal intensity (ScFus1): 8 | SPOT peptide array binding signal intensity (ScHof1): 0.5 | SPOT peptide array binding signal intensity (ScHse1): 131 | SPOT peptide array binding signal intensity (ScLsb1): 90 | SPOT peptide array binding signal intensity (ScLsb2): 8 | SPOT peptide array binding signal intensity (ScLsb3): 2810 | SPOT peptide array binding signal intensity (ScLsb4): 58 | SPOT peptide array binding signal intensity (ScMyo3): 72.8 | SPOT peptide array binding signal intensity (ScMyo5): 163 | SPOT peptide array binding signal intensity (ScNbp2): 1770 | SPOT peptide array binding signal intensity (ScPex13): 1500 | SPOT peptide array binding signal intensity (ScRvs167): 375 | SPOT peptide array binding signal intensity (ScSho1): 1530 | SPOT peptide array binding signal intensity (ScSla1-D1-D2): 2390 | SPOT peptide array binding signal intensity (ScSla1-D3): 4.5 | SPOT peptide array binding signal intensity (SpAbp1-D1): 2570 | SPOT peptide array binding signal intensity (SpBbc1): 6 | SPOT peptide array binding signal intensity (SpBzz1-D1): 1060 | SPOT peptide array binding signal intensity (SpBzz1-D2): 43 | SPOT peptide array binding signal intensity (SpCyk3): ≤ 0 | SPOT peptide array binding signal intensity (SpHof1): 65 | SPOT peptide array binding signal intensity (SpHof1-2): 15.5 | SPOT peptide array binding signal intensity (SpHof1-3): 237 | SPOT peptide array binding signal intensity (SpHse1): 216 | SPOT peptide array binding signal intensity (SpLsb1): 582 | SPOT peptide array binding signal intensity (SpLsb4): 1950 | SPOT peptide array binding signal intensity (SpMyo1): 318 | SPOT peptide array binding signal intensity (SpNbp2): 22 | SPOT peptide array binding signal intensity (SpPex13): 17 | SPOT peptide array binding signal intensity (SpRvs167): 865 | SPOT peptide array binding signal intensity (SpSla1-D1-D2): 13.5 | SPOT peptide array binding signal intensity (SpSla1-D3): 4
